Laboratory results reported in PubChem BioAssay AID1159580 (chemical genetic matrix, 2015).
The whole screen tested about 5,500 compounds, of which about 2,000 (36%) were called active. Another 18% or so got no clear call; they are omitted. No stated cut-off is given here; in the data, active means normalized growth mostly below about 0.91 (no sharp cut-off); inconclusive means no clear call, values can overlap the other calls; inactive means mostly above about 0.92. The list shows a part of the results.

Assay: chemical genetic growth profiling, strain panel (AID 1159580);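 further: tested at 20 µM; growth read once vehicle control cultures reached saturation at 30 °C; 1 = growth at the plate median or of vehicle wells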
Conditions: S. cerevisiae deletion strains, growth OD
[1] = locus YAL040C, strain CLN3, stronger effect = lower value
[2] = locus YCL061C, strain MRC1 (second series), stronger effect = lower value
[3] = locus YDR363W, strain ESC2, stronger effect = lower value
[4] = locus YER002W, strain NOP16, stronger effect = lower value
[5] = locus YMR263W, strain SAP30, stronger effect = lower value
[6] = locus YNL128W, strain TEP1, stronger effect = lower value
[7] = locus YNL175C, strain NOP13, stronger effect = lower value
[8] = locus YNL197C, strain WHI3, stronger effect = lower value
[9] = locus YNL224C, strain SQS1, stronger effect = lower value
[10] = locus YOR083W, strain WHI5 (second series), stronger effect = lower value

Measured: normalized growth

CCN1CCC[C@H]1CNC(=O)c1c(O)c(Cl)cc(Cl)c1OC
inactive: [1] 1.01 | [2] 1 | [3] 1.03 | [4] 0.998 | locus YGR229C, strain SMI1, stronger effect = lower value 1.02 | [5] 1.01 | locus YMR307W, strain GAS1, stronger effect = lower value 1 | [6] 1.03 | [7] 1.01 | [8] 1.01 | [9] 1.03 | locus YNL322C, strain KRE1, stronger effect = lower value 1.02 | [10] 1.02 | locus YPL241C, strain CIN2, stronger effect = lower value 0.996

CN(C)CC/C=C1\c2ccccc2COc2ccccc21
inactive: locus YAL013W, strain DEP1, stronger effect = lower value 0.998 | [1] 0.997 | [2] 0.992 | locus YDR150W, strain NUM1, stronger effect = lower value 1.01 | [3] 0.944 | [4] 1.01 | locus YGR078C, strain PAC10, stronger effect = lower value 1.01 | locus YJR075W, strain HOC1, stronger effect = lower value 0.952 | [5] 0.991 | [6] 1.01 | locus YNL153C, strain GIM3, stronger effect = lower value 1.03 | [7] 1.02 | [8] 1 | [9] 1.03 | [10] 0.997
